# Reference: PubChem BioAssay AID504444 (National Center for Advancing Translational Sciences (NCATS), 2011)
# Out of some 360,000 compounds screened, about 7,500 (2.1%) were called active. A call without a number means that no potency is given here. Another 20% or so got no clear call; they are omitted. This is one part of a sample in which actives are shown more often than they occur. Calls come from the whole dose curve; as a rule, active = well fitted inhibition curve with a large enough effect; inconclusive = small, poorly fitted or top-dose-only effect, or effect the other way; inactive = flat fitted curve, though single readings scatter.
# Experiment: Nrf2 qHTS screen for inhibitors; note: nearly all actives have a fitted effect of over 60% in size
# Conditions: A549 ARE-Fluc reporter, luciferase luminescence, 18-24 h; series mostly up to 46 µM
# Outline: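 Two sequential reads on A549 ARE_Fluc cells exposed to compound for 18-24 h: a CellTiter-Fluor fluorescence read for viability, then a luciferase luminescence read for Nrf2/ARE activity.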
# Potency is the fitted concentration of half-maximal effect.
row,Compound,Potency
1,Cc1ccc(Cl)cc1NC(=O)CCC(=O)N1CC(C)Sc2ccccc21 (centres undefined),inactive
2,CCN(CC)S(=O)(=O)c1cc(C(=O)Nc2cc(S(=O)(=O)N3CCOCC3)ccc2N2CCCC2)ccc1F,inactive
3,CCOC(=O)C1CCCN(C(=O)C2CCN(S(=O)(=O)c3ccc(Cl)c(C(F)(F)F)c3)CC2)C1 (centres undefined),inactive
4,CCOC(=O)c1ccc(NC(=O)C2CC(=O)N(c3ccc4c(c3)OCCO4)C2)cc1 (centres undefined),inactive
5,COC(=O)c1ccc(CNC(=O)Cn2cc(C)c(=O)[nH]c2=O)cc1,inactive
6,Cc1cccc(C(=O)N2c3nc(-c4ccco4)nn3C3(CCCCC3)[C@@H]3CCCC[C@@H]32)c1,inactive
7,CC1CC(C)CN(S(=O)(=O)c2ccc(C(=O)NN3CCOCC3)cc2)C1 (centres undefined),inactive
8,CN(NS(=O)(=O)c1cccs1)c1ncc(C(F)(F)F)cc1Cl,inactive
9,O=C(CCCCn1c(=O)c2ccccc2n(CC(=O)Nc2cccc(C(F)(F)F)c2)c1=O)NCc1ccc2c(c1)OCO2,inactive
10,COC(=O)c1c(NC(=O)c2ccc(Cl)c(Cl)c2)sc2c1CCCC2,inactive
11,COc1ccccc1NC(=O)Nc1nc(CC(=O)Nc2ccccc2F)cs1,inactive
12,COC(=O)c1c(NC(=O)CSc2nncs2)sc2c1CCCCC2,18.4 µM (active)
13,CCc1cc2c(N3CCN(c4nnc(CC)s4)CC3)ncnc2s1,23.1 µM (active)
14,CC(C)Cn1c(N)c(C(=O)COC(=O)CN2C(=O)C3CC=CCC3C2=O)c(=O)n(C)c1=O (centres undefined),4.61 µM (active)
15,Cn1nccc1CNC(=O)c1ccnn1C,inactive
16,C=CCn1c(=O)c2ccccc2n2c(SCC(=O)N3CCCc4ccccc43)nnc12,inactive
17,COc1cc(OC)c(NC(=O)Cc2ccc(-n3c(C)nc4cccnc43)cc2)cc1Cl,inactive
18,O=C(COc1ccc(Cl)cc1)Nc1ccc(-c2nc3cc(Cl)ccc3o2)c(O)c1,inactive
19,Cc1c(Cl)cccc1NC(=O)Cn1cc(C(=O)c2cccs2)c2ccccc21,6.51 µM (active)
20,O=C(Nc1cccc(Cl)c1N1CCOCC1)c1ccc2c(c1)OCCO2,23.1 µM (active)

row,Compound,Potency
1,O=C(NCc1ccc(F)cc1)c1ccc(Cn2c(SCc3ccc(F)cc3)nc3cccnc32)cc1,inactive
2,Cc1ccc(C)n1NC(=O)c1ccc([N+](=O)[O-])cc1,inactive
3,Cc1ccc(Oc2nc(-c3ccccn3)nc3ccccc23)cc1,inactive
4,COc1ccc(C(=O)NC(=S)NNC(=O)c2c(-c3ccccc3)noc2C)cc1,23.1 µM (active)
5,COc1ccccc1NC(=O)c1oc2ccccc2c1NC(=O)C(C)C,inactive
6,O=C(Cn1c(=O)n(Cc2cccs2)c(=O)c2cccnc21)Nc1ccc(F)cc1,inactive
7,O=[N+]([O-])c1cc(Br)c(O)c(/C=N/Nc2nc3ccccc3s2)c1,inactive
8,CC1=CC(C)(C)N(C(=O)CSc2nnc(-c3ccccc3)o2)c2ccc(C)cc21,25.9 µM (active)
9,CC(=O)NCc1ccc(-c2csc(NC(=O)CCCc3nc4ccccc4c(=O)[nH]3)n2)cc1,inactive
10,CCOC(=O)c1c(-c2ccc(OC)cc2)oc2ccc(OCc3ccc(C(=O)OC)cc3)cc12,inactive
11,COc1ccc(C(=O)COC(=O)CN2C(=O)C3CC=CCC3C2=O)c(OC)c1 (centres undefined),inactive
12,O=C(NCCCc1ccccc1)c1ccc2c(c1)sc1nc(-c3ccc(F)cc3)cn12,inactive
13,O=C(Cn1cc(SCc2ccccc2)c2ccccc21)N1CCCCC1,inactive
14,C=CC[n+]1c(-c2ccc(C)cc2)csc1NNC(=O)Nc1ccccc1,18.4 µM (active)
15,COc1ccc(CNC(=O)C[C@H]2C[C@H](C(=O)N3CCOCC3)[C@@]3(CCC4CCCC4)c4[nH]c5ccc(Cl)cc5c4CCN3C2=O)cc1OC,13 µM (active)
16,O=C(N/N=C/c1ccoc1)c1ccc(Cl)cc1Cl,inactive
17,COC(=O)Cc1c(-c2[nH]c3ccccc3c2CC(=O)OC)[nH]c2ccccc12,inactive
18,O=C(CC(=O)c1cccnc1)c1ccccc1,inactive
19,COc1ccc2ncc3c(-c4ccc(C)c(C)c4)nn(CC(=O)NC4CCCC4)c3c2c1,inactive
20,COc1cccc(-c2ccc(C#N)c(SCC(=O)NCCc3ccc(Cl)cc3)n2)c1,inactive

row,Compound,Potency
1,Cc1ccc(NC(=O)CCCNC(=O)c2ccc(Cl)cc2)cc1S(=O)(=O)N1CCOCC1,inactive
2,CC(C)Cn1c(N)c(C(=O)COC(=O)C2CCCN2C(=O)c2cccs2)c(=O)n(C)c1=O (centres undefined),inactive
3,O=C1OC(OC(=O)c2ccccc2Br)C(N2CCOCC2)=C1Cl (centres undefined),inactive
4,COc1ccc(-c2ccc3c(c2)[C@@H]2C[C@H](N(C)S(=O)(=O)c4ccccc4)[C@H]([C@H](C)O)C(=O)N2CC3)cc1,inactive
5,Cc1noc(C)c1-c1ccc2ncnc(NCc3ccc(F)c(F)c3)c2c1,inactive
6,O=C1c2ccccc2C(=O)N1c1ccc(S(=O)(=O)N2CCOCC2)c2ccccc12,inactive
7,CC(=O)Nc1ccc(Nc2c3ccccc3nc3ccccc23)cc1,5.8 µM (active)
8,C/C=C/c1ccc(OCC(=O)NNC(=O)CN(C)S(=O)(=O)c2ccc(C)cc2)c(OC)c1,inactive
9,O=C(NNC(=O)c1ccccc1O)c1ccccc1O,inactive
10,Cc1ccc(C(=O)NC2CCN(C#N)CC2)cc1,inactive
11,COCCN(Cc1ccco1)C(=O)Cn1ncc2c([nH]c3ccccc32)c1=O,inactive
12,Cc1cc(Br)ccc1NC(=O)c1cnc(N2CCN(c3ccccn3)CC2)c2ccccc12,11.6 µM (active)
13,Cc1ccc(S(=O)(=O)NC(=O)Nc2nc(-c3ccc(F)c(F)c3)cs2)cc1,inactive
14,COc1cc(/C=N/Nc2nc3ccccc3s2)ccc1O,inactive
15,COCc1cc(=O)n2[nH]c(C)c(-c3ccccc3)c2n1,inactive
16,O=S(=O)(c1cccc(C(F)(F)F)c1)N1CCN(c2nc(-c3cccs3)nc3ccccc23)CC1,inactive
17,CCS(=O)(=O)c1ccc2oc(SCC(=O)N3c4ccccc4CC3C)nc2c1 (centres undefined),inactive
18,CC(=O)c1ccccc1NC(=O)C1CC(=O)N(c2ccc3c(c2)OCCO3)C1 (centres undefined),inactive
19,CC(=O)N1CCCc2cc(S(=O)(=O)N3CCCC(C(=O)N4CCN(c5cccc(Cl)c5)CC4)C3)ccc21 (centres undefined),7.31 µM (active)
